Test results: PubChem BioAssay AID618 (Sanford-Burnham Center for Chemical Genomics, 2007)
Screen size: about 87,000 compounds; about 540 (0.62%) were called active. How the calls were made is not given here. The sample as a whole holds a higher share of actives than the screen did. Measured potencies and affinities stand elsewhere.

Assay: MT1-MMP gene expression reporter suppression – cell-based, luciferase reporter, luminescence (AID 618);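 further: actives suppress MT1-MMP promoter-driven transcription so potencies describe inhibitors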
Conditions: MT1-MMP promoter luciferase reporter cells

SMILES	outcome
N#Cc1ccc(C23CC4(C2)[C@H](CN(Cc2ccc(C(F)(F)F)cc2)[C@@H]4c2ccccc2)C3c2ccc(C(F)(F)F)cc2)cc1 (some centres not stated)	inactive
COc1cc(Nc2cc(C)nc3ncnn23)cc(OC)c1OC	inactive
CC(C)C(NS(=O)(=O)c1ccc(Br)s1)C(=O)O (configuration not stated)	inactive
Cc1nn2cc(-c3ccc(-c4ccccc4)cc3)nc2s1	active
COc1ccc(OC)c(NC(=O)C2CCCNC2=O)c1 (configuration not stated)	inactive
Cc1nc2ccccc2n1-c1nc(-c2ccco2)cc(C(F)(F)F)n1	active
O=C(NCCCO)C12CC3CC(CC(C3)C1)C2	inactive
Cc1nnc(C)n1/N=C/c1ccc2c(c1)OCCO2	inactive
Cc1ccc(NC(=O)N2CCOCC2)c(C)c1	inactive
COc1ccc(-c2nc(-c3ccc(Br)cc3)no2)c(OC)c1	inactive
c1cc(-c2nc3cc(Cc4ccc5oc(-c6ccncc6)nc5c4)ccc3o2)ccn1	inactive
CCc1nnc2n1N=C(c1ccc(OC)cc1)CS2	inactive
COC(=O)c1ccccc1NC(=O)NCc1ccco1	inactive
CCOc1ccc(NC(=O)c2cnccn2)cc1	inactive
C=CCn1c(COc2cccc3ccc(C)nc23)nnc1SCC(=O)O	inactive
COc1ccc(CCNc2nnc(Sc3nnnn3-c3ccccc3)s2)cc1OC	active
CCN(CC(O)Cn1c2ccccc2c2ccccc21)S(=O)(=O)c1ccc(C)cc1 (configuration not stated)	inactive
CCCNC(=O)NC(C)C12CC3CC(CC(C3)C1)C2 (configuration not stated)	inactive
COC(=O)c1sc(NC(=O)c2ccc(OC)cc2OC)nc1C	active
CCOC(=O)N1CCN(C(=O)c2ccccc2Oc2ccccc2)CC1	inactive
CC1=CC(C)(C)N2C(=O)C3(C(C#N)=C(N)Oc4cc(C)oc(=O)c43)c3cc(C)cc1c32 (configuration not stated)	inactive
Cc1nc(SCc2cccc(Oc3ccccc3)c2)n[nH]1	inactive
C/C=C(/C(=C/C)c1ccc(O)cc1)c1ccc(O)cc1	inactive

SMILES	outcome
Cc1ccc(NC(=O)CN2CC(C)SC2=NC2CCCCC2)cc1 (configuration not stated)	active
CCOC(=O)c1c(C)[nH]c(C(=O)Nc2ccc3c(c2)OCO3)c1C	inactive
O=C(Cc1ccccc1)Nc1nc2ccccc2[nH]1	inactive
COc1cc(C(N)=O)ccc1OCc1ccccc1	inactive
N=C1C(c2ccc(Br)cc2)=C(O)C2CCc3ccccc3N12 (configuration not stated)	inactive
Cc1ccc(C)c(SCC(=O)OCC(=O)Nc2ccc(S(=O)(=O)N3CCOCC3)cc2)c1	inactive
O=C(CSc1nnc(-c2cccs2)o1)c1cccs1	inactive
CN(C)c1ccc(/C=N/n2ncc3ccccc32)cc1	active
CC[C@H]1CN2CCc3cc(OC)c(OC)cc3[C@@H]2C[C@@H]1C[C@H]1NCCc2cc(OC)c(OC)cc21	active
COC(=O)CSc1cc(C(=O)c2nccn2C)c2ccccc2n1	inactive
CSc1ccccc1C(=O)Nc1nccs1	inactive
Cc1nn2c(CN(C(=O)c3ccco3)c3ccccc3)nnc2c2ccccc12	inactive
O=C(Nc1ccncc1)C1COc2ccccc2O1 (configuration not stated)	inactive
CCOc1cccc2cc(-c3nnc(-c4ccccc4)o3)c(=O)oc12	inactive
NC(=O)c1cc(Cl)cn(-c2ccccc2)c1=O	inactive
CN1CCN(C2=C(Cl)C(=O)C(c3cnc(N4CCCCC4)s3)=C(Cl)C2=O)CC1	inactive
Cc1nc2ccccc2c(=O)n1C1CCCCCC1	inactive
COc1cccc(-n2nnc3c(=O)n(Cc4c(F)cccc4Cl)cnc32)c1	inactive
O=C(c1nc2nc(-c3ccccc3)cc(C(F)(F)F)n2n1)N1CCOCC1	inactive
CCOc1ccc(C2c3c(oc4ccccc4c3=O)C(=O)N2CCCN2CCOCC2)cc1OCC (configuration not stated)	inactive
O=C(CN1CCOCC1)Nc1c2c(nc3ccccc13)N(Cc1ccccc1)CC2	inactive
CCn1c(SCC(=O)NCC(=O)Nc2ccc(F)cc2)nnc1-c1cccs1	inactive
O=C(Nc1ccc(-c2nc3ccccc3[nH]2)cc1)C1CCCO1 (configuration not stated)	active

SMILES	outcome
COc1ccc(-c2cc3nc(C)cc(NCCO)n3n2)cc1	inactive
COc1ccccc1NC(=O)CSc1nccc(=O)[nH]1	inactive
CC(C)CN1C(=O)c2ccc(NC(=O)c3cccs3)cc2C1=O	inactive
COc1cc(C2c3c(oc4cc(C)c(C)cc4c3=O)C(=O)N2c2cc(C)ccn2)ccc1O (configuration not stated)	inactive
O=C(NCCCn1ccnc1)c1noc2c1CCc1ccccc1-2	inactive
O=S(=O)(NCCSc1nc2ccccc2o1)c1ccccc1	inactive
Cc1cc2c(c(=O)n1Cc1ccccn1)C(C(C)C)C(C#N)=C(N)O2 (configuration not stated)	inactive
COCCCN1C(=O)C(=O)/C(=C(/O)c2ccc(OC(C)C)cc2)C1c1cccnc1 (configuration not stated)	inactive
O=C(CCS(=O)(=O)c1cccs1)N1CCCC1	inactive
c1ccc(SCc2nc(-c3ccccn3)no2)cc1	inactive
CCOC(=O)c1cnn(CCOC(=O)Cc2cccs2)c1NC(=O)Cc1cccs1	inactive
c1ccc(-c2noc(C3CCCCC3)n2)nc1	inactive
O=C(O)c1ccccc1COc1ccccc1Cl	inactive
COC(=O)[C@@]1(Cc2ccc(OC)cc2)[C@H]2c3cc(C(=O)N4CCCC4)n(CCF)c3C[C@H]2CN1C(=O)c1ccccc1	inactive
COc1ccc(-c2nc(C#N)c(N3CCOCC3)o2)cc1OC	inactive
CCOc1ccc(NC(=O)CCCc2cc(-c3ccc(OCC)cc3)on2)cc1	inactive
O=C(Nc1ccccc1)c1cc2ccccc2o1	inactive
Cc1ccc2[nH]c(C(=O)O)c(-c3ccccc3)c2c1	inactive
CCN1CC=C2C(C#N)=C(N)C(C#N)(C#N)[C@H](c3ccoc3)[C@H]2C1	inactive
c1ccc(-c2cn3c4c(sc3n2)CCCC4)cc1	active
Nc1ccc2oc(-c3cccs3)nc2c1	inactive
CC1(C)CC(=O)c2cc(C(=O)NC3CCSC3=O)c(=O)n(-c3ccccc3)c2C1 (configuration not stated)	inactive
COC(=O)N1[C@H](C)C=C[C@]1(Cc1ccccc1)C(=O)O	active

SMILES	outcome
CC1=CC(=C2C(=O)c3ccccc3C2=O)C=C(C)N1C	inactive
COc1cc(C(=O)Nc2nc3ccccc3[nH]2)cc(OC)c1OC	inactive
COc1ccc(NC(=O)NC(C)(C(F)(F)F)C(F)(F)F)cc1	inactive
CCCc1cc(C(=O)Nc2nnc(C)s2)cs1	inactive
Cc1nc(CSc2nc3[nH]ncc3c(=O)n2-c2ccccc2)cs1	inactive
O=C(Oc1ccc2ccccc2c1)c1ccco1	inactive
OCCN1CCN(CCCN2c3ccccc3Sc3ccc(C(F)(F)F)cc32)CC1	active
CC1(c2ccccc2)NC(=O)N(CC(=O)N2CCOCC2)C1=O (configuration not stated)	inactive
COC(=O)CSc1nnc2n1C(C)(C)Cc1ccccc1-2	inactive
O=C(O)c1cccc(-c2nnn(Cc3ccccc3)n2)c1	inactive
CCN(CC)C(=O)C(C)N(C#N)c1nc(NC(C)C)nc(NC(C)C)n1 (configuration not stated)	inactive
O=C1/C(=C/c2ccccc2)CCCc2ccccc21	inactive
CCOc1ccc(C2=Nn3c(nnc3-c3ccccc3OC)SC2)cc1	active
Cc1cccn2c(=O)c3cc(C(=O)NCc4ccco4)c(=N)n(CCOCCO)c3nc12	inactive
COc1ccc(OC)c(Nc2cc(-c3ccccc3)nc(N)n2)c1	active
O=C(NCc1ccccc1)c1ccc(Oc2ccc(C(=O)NCc3ccccc3)cc2)cc1	inactive
CCOc1ccc(CCNC(=O)C(O)c2ccccc2)cc1 (configuration not stated)	inactive
Cc1ccc(NC(=O)c2ccccc2)cc1	inactive
Nc1cccc(-c2nc3ccc(N)cc3s2)c1	active
O=C(O)CCc1nn2cnc3sc4c(c3c2nc1=O)CCCC4	inactive
Cc1nc2nc(-c3ccccc3)cn2nc1C	inactive
COc1ccc(NC(=O)CSc2nnc(-c3cccnc3)o2)cc1	inactive
CC(C)(C)c1ccc(C(=O)Nc2cnccn2)cc1	active

SMILES	outcome
Nc1sc2c(c1C(=O)NC1CCS(=O)(=O)C1)CCCC2 (configuration not stated)	inactive
O=S(=O)(/N=C(\c1ccccc1)N1CCOCC1)c1cccs1	inactive
CCCn1c(=S)[nH]c2cc(OC)c(OC)cc2c1=O	inactive
CC(C)C(=O)N1CCc2cc(-c3csc(N)n3)ccc21	inactive
CC(=O)Nc1nnc(Cc2ccccc2)s1	inactive
C=CCOc1cc(C)nc(-c2ccccc2O)n1	inactive
O=C(OCc1ccccn1)c1ccc(COc2ccccc2Cl)o1	inactive
Cc1ccc2[nH]c(-c3ccccc3)cc(=O)c2c1	active
c1ccc(CN2CCN(c3nc4ccccc4c4ccccc34)CC2)cc1	inactive
CCCCOc1ccc(CN2CCCCC2)cc1	inactive
Nc1ccc2oc(-c3cccc(Br)c3)nc2c1	inactive
Cc1ccc(S(=O)(=O)Nc2ccnc3ccccc23)cc1	inactive
CN1/C(=C\C(=O)c2ccco2)C(C)(C)c2ccccc21	inactive
CCOC(=O)CC1=CC(C)(CC(=O)OCC)C(C#N)(C#N)C(N)=C1C#N (configuration not stated)	inactive
O=C(Nc1ccncc1)c1ccc2c(c1)OCCO2	inactive
Clc1ccc(-c2nc(-c3ccccn3)no2)cc1Cl	inactive
O=C(CCl)Nc1cccc(-c2cnc3ccccc3n2)c1	active
O=c1c2ccccc2cnn1-c1ccc(Cl)cc1	inactive
O=C(c1cccs1)N1CCN(S(=O)(=O)N2CCCCC2)CC1	inactive
COC(=O)C(C(=O)Nc1ncccn1)C1CCCCCC1 (configuration not stated)	inactive
